Results taken from PubChem BioAssay.
For some assays here: Potency and affinity values are given separately. Calls of active or inactive are those of the source. Unless noted, no rule for the calls is given here.

How the values were obtained:
[1] = antimalarial activity against Dd2 strain (AID 2302;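 active = growth inhibition above 50% at the single 2 µM test dose, taken to imply half-maximal potency below 2 µM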;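 also: 0% = DMSO untreated growth and 100% = chloroquine plus artemisinin killed control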); settings: P. falciparum Dd2 in RBCs, LDH growth readout, 72 h; at 2 µM; stronger effect = higher value
[2] = HepG2 cytotoxicity, primary screen, cytotoxicity control for P. falciparum antimalarial project, cell-based, ATP luminescence (AID 2303;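 active = inhibition above 50%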;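 also: 0% = DMSO wells and 100% = digitonin-killed cells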); settings: HepG2 viability, 24-48 h, at 10 µM, stronger effect = higher value
[3] = target: L-lactate dehydrogenase (Plasmodium falciparum (isolate CDC / Honduras)) (UniProt Q27743); experiment: PfLDH activity inhibition – cell lysate, 3D7 strain, counter-screen for P. falciparum growth inhibition project (AID 2304);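 also: 0% = vehicle and 100% = reference inhibitor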; settings: P. falciparum 3D7 crude extract, LDH APAD/NBT absorbance; at 2 µM; stronger effect = higher value
L-lactate dehydrogenase (Plasmodium falciparum (isolate CDC / Honduras)), sequence (Q27743 whole entry, looked up): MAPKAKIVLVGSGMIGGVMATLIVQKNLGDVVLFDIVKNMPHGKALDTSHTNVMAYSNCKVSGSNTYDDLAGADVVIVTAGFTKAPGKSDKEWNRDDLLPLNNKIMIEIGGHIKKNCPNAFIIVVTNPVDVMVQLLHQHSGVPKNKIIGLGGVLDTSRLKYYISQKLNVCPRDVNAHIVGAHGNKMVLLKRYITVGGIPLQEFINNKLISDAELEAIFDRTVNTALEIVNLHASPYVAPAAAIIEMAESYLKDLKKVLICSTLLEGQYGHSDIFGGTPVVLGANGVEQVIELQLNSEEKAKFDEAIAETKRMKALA

[4] = inhibition of 3D7 malaria parasite growth – strain 3D7 (AID 2306);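 also: 0% = DMSO wells and 100% = chloroquine plus artemisinin control wells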; settings: P. falciparum 3D7 erythrocytic growth, LDH absorbance, 72 h; at 2 µM; stronger effect = higher value
[5] = target: Calcium-dependent protein kinase 1 (Plasmodium falciparum (isolate 3D7)) (UniProt P62344); experiment: PfCDPK1 kinase inhibitors, biochemical, TCAMS library (AID 1159585; cut-off not given, nearly all actives have IC50 up to about 0.98 µM;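 also: inhibitors leave more ATP so luminescence rises with inhibition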); settings: recombinant PfCDPK1, Kinase-Glo ATP depletion luminescence
Calcium-dependent protein kinase 1 (Plasmodium falciparum (isolate 3D7)), sequence (P62344 whole entry, looked up): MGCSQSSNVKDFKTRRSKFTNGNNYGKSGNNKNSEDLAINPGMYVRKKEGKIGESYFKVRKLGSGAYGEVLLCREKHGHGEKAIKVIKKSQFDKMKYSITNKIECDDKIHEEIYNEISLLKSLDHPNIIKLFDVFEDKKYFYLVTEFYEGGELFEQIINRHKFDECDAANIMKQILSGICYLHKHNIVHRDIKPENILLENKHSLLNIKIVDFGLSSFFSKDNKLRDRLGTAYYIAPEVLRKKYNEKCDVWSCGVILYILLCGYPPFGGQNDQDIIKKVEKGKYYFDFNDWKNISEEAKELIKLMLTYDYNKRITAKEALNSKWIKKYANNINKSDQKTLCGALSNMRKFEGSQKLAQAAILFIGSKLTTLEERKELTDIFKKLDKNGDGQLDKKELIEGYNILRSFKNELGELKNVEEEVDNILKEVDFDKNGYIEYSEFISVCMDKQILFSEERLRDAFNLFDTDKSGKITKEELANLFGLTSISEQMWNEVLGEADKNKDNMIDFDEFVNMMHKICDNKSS

[6] = target: Plasmodium falciparum protein kinase 6 (PK6, PF3D7_1337100) (UniProt Q8IDW1); experiment: PfPK6 kinase inhibitors, biochemical, TCAMS library (AID 1159586); settings: recombinant PfPK6, Kinase-Glo ATP depletion luminescence
Plasmodium falciparum protein kinase 6 (PK6, PF3D7_1337100), sequence (Q8IDW1 1-305): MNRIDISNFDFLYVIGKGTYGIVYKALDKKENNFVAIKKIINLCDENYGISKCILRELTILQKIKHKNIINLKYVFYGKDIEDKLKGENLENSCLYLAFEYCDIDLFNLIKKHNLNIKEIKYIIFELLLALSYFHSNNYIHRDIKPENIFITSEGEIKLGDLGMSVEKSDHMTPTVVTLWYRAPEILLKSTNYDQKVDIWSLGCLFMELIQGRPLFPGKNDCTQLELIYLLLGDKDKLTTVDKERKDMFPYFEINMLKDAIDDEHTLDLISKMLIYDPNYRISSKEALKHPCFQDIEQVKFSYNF

[7] = target: Protein kinase 7 (PK7), Plasmodium falciparum 3D7 (PF3D7_0213400) (UniProt Q7YTF7); experiment: inhibition of Plasmodium PK7 catalytic activity – biochemical, TCAMS antimalarial set, Kinase-Glo luminescence (AID 1159587); settings: recombinant PfPK7, Kinase-Glo ATP depletion luminescence
Protein kinase 7 (PK7), Plasmodium falciparum 3D7 (PF3D7_0213400), sequence (Q7YTF7 1-343): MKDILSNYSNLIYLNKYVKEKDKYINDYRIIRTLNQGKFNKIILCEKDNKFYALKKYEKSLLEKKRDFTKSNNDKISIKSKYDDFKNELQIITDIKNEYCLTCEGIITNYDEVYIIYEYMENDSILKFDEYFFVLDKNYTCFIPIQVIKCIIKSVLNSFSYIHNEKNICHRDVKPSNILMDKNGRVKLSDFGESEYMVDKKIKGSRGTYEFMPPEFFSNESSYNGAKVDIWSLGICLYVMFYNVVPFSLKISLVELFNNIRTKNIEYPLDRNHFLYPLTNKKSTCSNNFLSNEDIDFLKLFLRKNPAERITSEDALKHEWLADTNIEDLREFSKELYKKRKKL

[8] = target: Calcium-dependent protein kinase 4 (Plasmodium falciparum (isolate 3D7)) (UniProt Q8IBS5); experiment: PfCDPK4 kinase inhibitors, biochemical, TCAMS library (AID 1159588; cut-off not given, nearly all actives have IC50 up to about 0.91 µM); settings: recombinant PfCDPK4, Kinase-Glo ATP depletion luminescence
Calcium-dependent protein kinase 4 (Plasmodium falciparum (isolate 3D7)), sequence (Q8IBS5 whole entry, looked up): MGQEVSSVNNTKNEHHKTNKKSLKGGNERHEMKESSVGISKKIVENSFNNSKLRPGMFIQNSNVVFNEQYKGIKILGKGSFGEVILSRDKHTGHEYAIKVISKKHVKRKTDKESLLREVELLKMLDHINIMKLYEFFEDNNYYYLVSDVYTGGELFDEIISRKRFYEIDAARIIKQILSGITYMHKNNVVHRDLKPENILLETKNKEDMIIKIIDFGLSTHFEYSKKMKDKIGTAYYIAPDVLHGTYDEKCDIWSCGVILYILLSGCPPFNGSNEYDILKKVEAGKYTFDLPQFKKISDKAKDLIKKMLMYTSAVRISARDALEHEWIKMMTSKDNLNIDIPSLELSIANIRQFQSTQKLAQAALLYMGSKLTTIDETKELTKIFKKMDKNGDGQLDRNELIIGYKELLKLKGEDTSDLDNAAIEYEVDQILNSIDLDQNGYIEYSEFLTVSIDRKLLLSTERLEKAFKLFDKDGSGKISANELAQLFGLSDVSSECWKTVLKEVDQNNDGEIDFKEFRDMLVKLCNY

CS(=O)(=O)c1ccc(CNCc2cccc(-c3cccc(-c4nc5ccccc5[nH]4)c3)c2)cc1
inactive: growth inhibition [1] 47% | inhibition [2] 3% | inhibition [3] -7% | outcome [5] | outcome [6] | outcome [7] | outcome [8]
active: growth inhibition [4] 101%

Cc1c(S(=O)(=O)Nc2ccc3ccn(CCN(C)C)c3c2)sc2ccc(Cl)cc12
inactive: inhibition [2] 15% | inhibition [3] 0% | outcome [5] | outcome [6] | outcome [7] | outcome [8]
active: growth inhibition [1] 94% | growth inhibition [4] 98%

COc1cc2c(c(OC)c1[N+](=O)[O-])C=CC1(O2)N(C)c2ccc([N+](=O)[O-])cc2C1(C)C (stereo not given)
active: growth inhibition [1] 89% | growth inhibition [4] 92%
inactive: inhibition [2] -13% | inhibition [3] -5% | outcome [5] | outcome [6] | outcome [7] | outcome [8]

COc1ccc(C=NNc2ccnc3cc(F)c(C)cc23)c2ccccc12
inactive: inhibition [2] -6% | inhibition [3] 3% | outcome [5] | outcome [6] | outcome [7] | outcome [8]
active: growth inhibition [1] 85% | growth inhibition [4] 101%

O=C(NCCNc1ccnc(Nc2ccc(F)cc2)n1)c1cc2ccccc2s1
inactive: growth inhibition [1] 34% | inhibition [2] -1% | inhibition [3] -11% | outcome [5] | outcome [6] | outcome [7] | outcome [8]
active: growth inhibition [4] 99%

O=C(Nc1ccc2c(c1)OCO2)NC1CCN(c2ccnc(NCc3ccc(F)cc3)n2)CC1
inactive: growth inhibition [1] 15% | inhibition [2] 33% | inhibition [3] 3% | outcome [5] | outcome [6] | outcome [7] | outcome [8]
active: growth inhibition [4] 88%

COc1ccc(CNC(=O)NC2CCN(c3ccnc(Nc4ccc(F)cc4)n3)CC2)cc1
inactive: growth inhibition [1] 4% | inhibition [2] 16% | inhibition [3] -6% | outcome [5] | outcome [6] | outcome [7] | outcome [8]
active: growth inhibition [4] 87%

Cc1ccc(-n2ncc(C(=O)Nc3cc(Cl)cc(Cl)c3)c2C2CCNCC2)cc1C
active: growth inhibition [1] 77% | inhibition [2] 65% | growth inhibition [4] 100%
inactive: inhibition [3] -7% | outcome [5] | outcome [6] | outcome [7] | outcome [8]

Cc1nc(Nc2cc(Cl)ccc2O)nc(Nc2cc(Cl)ccc2O)c1[N+](=O)[O-]
inactive: inhibition [2] -4% | inhibition [3] 3% | outcome [5] | outcome [6] | outcome [7] | outcome [8]
active: growth inhibition [1] 83% | growth inhibition [4] 98%

COc1ccc2c(c1)Sc1ccccc1C(N1CCN(CCO)CC1)C2 (stereo not given)
inactive: growth inhibition [1] 4% | inhibition [2] 11% | inhibition [3] -3% | outcome [5] | outcome [6] | outcome [7] | outcome [8]
active: growth inhibition [4] 95%

COc1cc(NC(=O)c2sc(-c3ccc(Cl)cc3)cc2NC(=O)CN2CC[C@@H](O)C2)ccc1OCCN1CCCC1
active: growth inhibition [1] 79% | inhibition [2] 56% | growth inhibition [4] 90%
inactive: inhibition [3] 6% | outcome [5] | outcome [6] | outcome [7] | outcome [8]

Cc1cc(NCCc2ccccc2)nc(/N=C(\N)Nc2cccc(Cl)c2)n1
inactive: inhibition [2] 24% | inhibition [3] 4% | outcome [5] | outcome [6] | outcome [7] | outcome [8]
active: growth inhibition [1] 100% | growth inhibition [4] 101%

CC1(C)N=C(N)N=C(N)N1c1cccc(I)c1
active: growth inhibition [1] 85% | inhibition [2] 68% | growth inhibition [4] 95%
inactive: inhibition [3] -2% | outcome [5] | outcome [6] | outcome [7] | outcome [8]

Cc1nnc2c(NC(=O)NC3CCCC3)cc3ccc(-c4cccc(CN(C)C)c4)cc3n12
active: growth inhibition [4] 90%
inactive: growth inhibition [1] 25% | inhibition [2] 42% | inhibition [3] 3% | outcome [5] | outcome [6] | outcome [7] | outcome [8]

COc1cccc(NC(=O)NCCNc2ccnc(Nc3ccc(F)cc3)n2)c1
active: growth inhibition [4] 94%
inactive: growth inhibition [1] 1% | inhibition [2] 18% | inhibition [3] 4% | outcome [5] | outcome [6] | outcome [7] | outcome [8]

NS(=O)(=O)c1cccc(Br)c1
inactive: growth inhibition [1] -5% | inhibition [2] 0% | inhibition [3] 0% | outcome [5] | outcome [6] | outcome [7] | outcome [8]
active: growth inhibition [4] 98%

COc1ccc2oc(=O)c(C#N)c(O)c2c1
active: growth inhibition [4] 99%
inactive: growth inhibition [1] -4% | inhibition [2] -2% | inhibition [3] 2% | outcome [5] | outcome [6] | outcome [7] | outcome [8]

CS(=O)(=O)c1ccc(CNCc2ccc(-c3ccc(-c4nc5ccc(C(F)(F)F)cc5[nH]4)s3)cc2)cc1
active: growth inhibition [1] 98% | growth inhibition [4] 102%
inactive: inhibition [2] 49% | inhibition [3] -5% | outcome [5] | outcome [6] | outcome [7] | outcome [8]

CN1CCC(C(=O)Nc2ccc(-c3cccc(-c4nc5ccc(F)cc5[nH]4)c3)cc2)CC1
inactive: growth inhibition [1] 5% | inhibition [2] 19% | inhibition [3] 5% | outcome [5] | outcome [6] | outcome [7] | outcome [8]
active: growth inhibition [4] 101%

CCn1ncc2c(N3CCCC3=O)cc(C(=O)N[C@@H](Cc3ccccc3)[C@H](O)CNC(C)(C)c3cccc(OC)c3)cc21
inactive: inhibition [2] 6% | inhibition [3] 0% | outcome [5] | outcome [6] | outcome [7] | outcome [8]
active: growth inhibition [1] 97% | growth inhibition [4] 98%

COc1ccc2nc3cc(Cl)ccc3c(Nc3ccc(O)c(CNC(C)C)c3)c2c1
active: growth inhibition [1] 100% | growth inhibition [4] 102%
inactive: inhibition [2] 5% | inhibition [3] -1% | outcome [5] | outcome [6] | outcome [7] | outcome [8]

Cc1ccc(S(=O)(=O)NC2CCN(c3ccnc4cc(Cl)ccc34)C2)cc1 (stereo not given)
inactive: inhibition [2] 21% | inhibition [3] -3% | outcome [5] | outcome [6] | outcome [7] | outcome [8]
active: growth inhibition [1] 90% | growth inhibition [4] 99%

Cn1cnc(CCNC(=O)c2ccc(-c3ccc(-c4nc5ccc(C(F)(F)F)cc5[nH]4)s3)cc2)c1
active: growth inhibition [1] 99% | inhibition [2] 75% | growth inhibition [4] 102%
inactive: inhibition [3] -2% | outcome [5] | outcome [6] | outcome [7] | outcome [8]

O=C(CCc1cnc[nH]1)Nc1cccc(-c2ccc(-c3nc4ccc(F)cc4[nH]3)cc2)c1
active: growth inhibition [1] 79% | growth inhibition [4] 101%
inactive: inhibition [2] 18% | inhibition [3] -1% | outcome [5] | outcome [6] | outcome [7] | outcome [8]

Cc1cc(NCCC(=O)NCCOc2ccccc2)nc(NCCc2ccccc2)n1
active: growth inhibition [4] 99%
inactive: growth inhibition [1] 9% | inhibition [2] -6% | inhibition [3] -1% | outcome [5] | outcome [6] | outcome [7] | outcome [8]

CN(C)CCOc1ccc2c(c1)OC(C)(C)C=C2c1cccc2ccccc12
inactive: growth inhibition [1] 48% | inhibition [3] -2% | outcome [5] | outcome [6] | outcome [7] | outcome [8]
active: inhibition [2] 66% | growth inhibition [4] 95%

Nc1nc(F)nc2nc[nH]c12
active: inhibition [2] 78% | growth inhibition [4] 89%
inactive: growth inhibition [1] 25% | inhibition [3] -2% | outcome [5] | outcome [6] | outcome [7] | outcome [8]

CCCCCCCNc1cc(C)nc2ccc(OC)cc12
active: growth inhibition [1] 100% | growth inhibition [4] 101%
inactive: inhibition [2] 30% | inhibition [3] -2% | outcome [5] | outcome [6] | outcome [7] | outcome [8]

COc1ccc(-c2cncc3ccc(C(=O)NCCCn4ccnc4)nc23)cc1
active: growth inhibition [1] 99% | growth inhibition [4] 95%
inactive: inhibition [2] 28% | inhibition [3] -3% | outcome [5] | outcome [6] | outcome [7] | outcome [8]

Cc1cc(NC(=O)Nc2cccc(Cl)c2Cl)c2ccccc2n1
inactive: growth inhibition [1] 25% | inhibition [2] -5% | inhibition [3] 1% | outcome [5] | outcome [6] | outcome [7] | outcome [8]
active: growth inhibition [4] 96%

OCCN1CCN(C2Cc3ccc(F)cc3Sc3ccc(Cl)cc32)CC1 (stereo not given)
active: inhibition [2] 56% | growth inhibition [4] 98%
inactive: growth inhibition [1] 26% | inhibition [3] 3% | outcome [5] | outcome [6] | outcome [7] | outcome [8]

Cn1c(CN2CCC(N3CCc4cc(NC(=O)c5ccco5)ccc43)C2)cc2ccccc21 (stereo not given)
active: growth inhibition [1] 92% | growth inhibition [4] 91%
inactive: inhibition [2] -1% | inhibition [3] -3% | outcome [5] | outcome [6] | outcome [7] | outcome [8]

Cc1ccc(NS(=O)(=O)c2cccs2)cc1-c1cccc(C(=O)Nc2ccc(F)cc2)c1
inactive: inhibition [2] 38% | inhibition [3] 0% | outcome [5] | outcome [6] | outcome [7] | outcome [8]
active: growth inhibition [1] 100% | growth inhibition [4] 99%

COc1ccc2nccc([C@@H](O)CN3CCC(NCc4cc5cccc(O)c5[nH]4)CC3)c2c1
active: growth inhibition [4] 101%
inactive: growth inhibition [1] 35% | inhibition [2] -10% | inhibition [3] -6% | outcome [5] | outcome [6] | outcome [7] | outcome [8]

COc1ccc2c(NN=CC=Cc3ccccc3)cc(C)nc2c1
inactive: inhibition [2] 18% | inhibition [3] 2% | outcome [5] | outcome [6] | outcome [7] | outcome [8]
active: growth inhibition [1] 56% | growth inhibition [4] 99%

Cc1cccc2[nH]c(-c3ccc(-c4ccc(CN5CCCCC5)cc4)s3)nc12
active: growth inhibition [1] 87% | growth inhibition [4] 99%
inactive: inhibition [2] 16% | inhibition [3] -2% | outcome [5] | outcome [6] | outcome [7] | outcome [8]

CCOc1ccc(-c2cc3nc(C4CCNCC4)c(C(=O)Nc4ccc(C)cc4Cl)cn3n2)cc1
inactive: growth inhibition [1] 22% | inhibition [3] 2% | outcome [5] | outcome [6] | outcome [7] | outcome [8]
active: inhibition [2] 63% | growth inhibition [4] 95%

CCCc1ccccc1Nc1nc(C)cc(N(CC)CCCN2CCCCC2)n1
active: growth inhibition [4] 98%
inactive: growth inhibition [1] 49% | inhibition [2] 27% | inhibition [3] -3% | outcome [5] | outcome [6] | outcome [7] | outcome [8]

COc1ccc(F)cc1-c1ccc(C(=O)N2CCCN(c3ccc(C#N)cn3)CC2)cc1
inactive: inhibition [2] 9% | inhibition [3] -2% | outcome [5] | outcome [6] | outcome [7] | outcome [8]
active: growth inhibition [1] 100% | growth inhibition [4] 99%

N#Cc1cccc(Nc2cc(C(F)(F)F)nc(Nc3ccccc3)n2)c1
inactive: growth inhibition [1] 17% | inhibition [2] 7% | inhibition [3] 5% | outcome [5] | outcome [6] | outcome [7] | outcome [8]
active: growth inhibition [4] 92%
